Here are results for 26 compounds from PubChem BioAssay (NCATS).

“And” between values parts separate entries of the source, which are not always exact repeats. Identical values can stand only once. Values without a mark were called inactive. Results filed as inconclusive are left out. More than one record can exist for a structure, and the calls need not agree. The source made the active and inactive calls. Unless noted, calls follow the shape of the dose curve; as a rule, active = well fitted curve in the direction sought with a large enough effect; inconclusive = small, poorly fitted or top-dose-only effect, or another doubt; inactive = no such curve, though single readings can be large; an effect the other way counts as inactive or inconclusive.

One test deals with Tov112D. Kind of test: Primary qHTS to identify gynecologic anti-cancer compounds using libraries of approved drugs and bioactive compounds (AID 1345084). Also: nearly all actives have a fitted effect of over 55% in size. Also: potency is read from the fitted curve at half-maximal effect. As to conditions: Gynecologic cancer cell panel viability, ATPlite luminescence, 48 h; series mostly up to 57.5 µM. The method in brief: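 Five-point cytotoxicity, 48 h drug exposure at 37 C, 5% CO2, on cells seeded 16 h beforehand. ATP content read by ATPlite luminescence.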
(qHTS replaces the single test concentration by a dilution series.)

Test [1] is described as follows: Drug repurposing screens with cells derived from glioblastoma tumor samples (AID 1345199). Also: nearly all actives have a fitted effect of over 40% in size. Also: potency is read from the fitted curve at half-maximal effect. As to activity, negative = cell killing: % is scaled to controls: 0 for no effect and ±100 for the full control effect. The following applies: GBM patient neurospheres viability, ATP luminescence, 48 h. The method in brief:
(§1)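 Four patient lines of CD133+ GBM neurospheres were screened at several concentrations; hits were retested in those lines plus three slower-growing GBM lines, using 48-hour treatment and ATP-based viability.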

In the next test the test system is astro. Described as above. The following applies: viability, ATP luminescence, 48 h; series mostly up to 45.9 µM. The method, boiled down: as §1
Test [2] in a line: qHTS assay for small molecule activators of the human pregnane X receptor (PXR) signaling pathway (AID 720659; call rule not given here; also: 0% is about no effect).
Test [3] deals with Nuclear receptor subfamily 1 group I member 2 (Rattus norvegicus) (UniProt Q9R1A7). The test is described as follows: qHTS assay for small molecule activators of the rat pregnane X receptor (rPXR) signaling pathway (AID 651751; call rule not given here; also: 0% is about no effect). The following applies: rPXR reporter cells, luciferase (One-Glo), 24 h.
A short description of test [4]: qHTS assay to identify inhibitors of the type 1 interferon - major histocompatibility complex class I in skeletal muscle: Counter screen cell viability and HiBit confirmation (AID 1347412). Also: potency is read from the fitted curve at half-maximal effect; nearly all actives have a fitted effect of over 60% in size. As to conditions: iHSKM muscle cells + IFN-b, HiBiT or CellTiter-Glo, 24 h; Potency: HiBiT; Viability, at 45.9 µM (top of the series). The method, boiled down: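 Luminescence read-out: Nano-Glo HiBiT lytic signal from C-terminally HiBiT-tagged HLA-B in CRISPR-edited human myoblasts, plus CellTiter Glo ATP as viability counter screen. IFN-beta 4.0 ng/ml; 24 hrs treatment at 37 C, 5% CO2.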

Setting [5] is: at 45.9 µM (top of the series), tumour line B.
Setting [6] is: at 45.9 µM (top of the series), tumour line D.
Setting [7] is: at 46 µM (top of the series), tumour line A.
Setting [8] is: at 21.2 µM (top of the series), tumour line B.

Nuclear receptor subfamily 1 group I member 2 (Rattus norvegicus), sequence (Q9R1A7 whole entry, looked up): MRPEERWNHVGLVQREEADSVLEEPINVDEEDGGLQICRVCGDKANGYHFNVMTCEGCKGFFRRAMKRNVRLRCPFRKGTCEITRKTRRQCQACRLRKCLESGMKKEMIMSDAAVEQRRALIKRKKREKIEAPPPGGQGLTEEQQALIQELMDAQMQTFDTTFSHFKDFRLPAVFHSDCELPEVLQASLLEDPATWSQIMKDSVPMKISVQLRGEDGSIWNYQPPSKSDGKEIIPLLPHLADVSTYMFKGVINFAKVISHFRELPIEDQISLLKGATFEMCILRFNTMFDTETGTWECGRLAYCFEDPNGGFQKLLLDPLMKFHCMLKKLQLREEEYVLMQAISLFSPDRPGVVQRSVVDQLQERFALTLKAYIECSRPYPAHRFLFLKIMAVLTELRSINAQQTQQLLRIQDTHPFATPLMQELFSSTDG

For `CCC1(C2=NCCN2)Cc2ccccc2O1` (stereo unspecified), the Potency entry with Tov112D was “inactive”. Further, the results for the activity, negative = cell killing in test [1] (setting [5]) and in test [1] (setting [6]) were -22.3% and -18%, respectively. Further, the Potency in test [1] (tumour line A) is 7.08 µM (active).
For `CC(C)CC(N(C)C)C1(c2ccc(Cl)cc2)CCC1` (stereo unspecified), the Potency entry in the test on Tov112D and in the test on astro was “inactive” in each case. The activity, negative = cell killing in test [1] (setting [5]) is -27.3%; in test [1] (setting [6]), -16.7%; in test [1] (setting [7]), -28.1%.
Turning to `CCCC1CCCCN1` (stereo unspecified), the Potency entry in the test on Tov112D and in the test with astro was “inactive” each time. Further, the activity, negative = cell killing in test [1] (setting [5]) is -22.5%; in test [1] (setting [6]), -32.7%.
In the case of `O=C1NCN(c2ccccc2)C12CCN(CC1COc3ccccc3O1)CC2` (stereo unspecified), the Potency entry in the test with Tov112D and with astro was “inactive” in each case. Besides, the activity, negative = cell killing in test [1] (setting [5]) was -6.74%. In addition, the Potency in test [1] (tumour line A) is 12.6 µM (active).
As to `OCCOc1ccccc1`, the Potency entry with Tov112D and in the test with astro was “inactive” in each case. In addition, the activity, negative = cell killing in test [1] (setting [5]) was 3.03% and -11.2%; in test [1] (setting [6]) it was -21.5% and 1.35%; in test [1] (setting [7]), -19.1%. The compound was classed as inactive in test [2].
In the case of `CC(C)NCC(O)c1ccccc1Cl` (stereo unspecified), the Potency entry in the test on Tov112D and in the test on astro was “inactive” in each case. Also, the activity, negative = cell killing in test [1] (setting [5]) was -16.7%; in test [1] (setting [6]), -18.1%.
As for `Clc1ccc(CCC(Cn2ccnc2)Sc2c(Cl)cccc2Cl)cc1` (stereo unspecified), the Potency result in the test on Tov112D and with astro was “inactive” throughout. Further, the activity, negative = cell killing in test [1] (setting [8]) was -25.1%. The Potency in test [1] (tumour line A) is 1.12 µM (active).
For `O=c1[nH]c2ccccc2n1C1CCN(CCCC(c2ccc(F)cc2)c2ccc(F)cc2)CC1`, the Potency entry with Tov112D was “inactive”. Also, the Potency in test [1] (tumour line A) is 2.82 µM (active); in test [1] (tumour line B) it was 8.91 µM (active); in test [1] (tumour line D), 5.62 µM (active); in the test with astro, 17.8 µM (active). The compound was called inactive in test [2].
Turning to `CC(C)(C)CC(C)(C)c1ccc(O)cc1`, in the test on Tov112D, the Potency result was “inactive”. The activity, negative = cell killing in test [1] (setting [6]) was -15%. For the same compound, the figures for the Potency in test [1] (tumour line B) and in test [1] (tumour line D) were 44.7 µM (active) and 63.1 µM (active), respectively. In addition, in test [3], the max response is -11.1%.
Take `O=c1[nH]c2ccccc2n1CCCN1CCC(n2c(=O)[nH]c3cc(Cl)ccc32)CC1`: the Potency entry in the test on Tov112D and in the test with astro was “inactive” each time. For the same compound, the activity, negative = cell killing in test [1] (setting [5]) was -24.9%. The Potency in test [1] (tumour line A) was 2.82 µM (active).
On to `Cc1cccc(C)c1NC(=O)CN1CCCC1=O`, for which the Potency result with Tov112D and in the test with astro was “inactive” in each case. For the same compound, the activity, negative = cell killing in test [1] (setting [5]) is -2.88%; in test [1] (setting [6]), -0.691%; in test [1] (setting [7]), -27.7%.
Consider `COc1ccc(C(=O)c2c(C)n(CCN3CCOCC3)c3ccccc23)cc1`, for which the Potency entry in the test on Tov112D and in the test with astro was “inactive” each time. Moreover, the activity, negative = cell killing in test [1] (setting [5]) is -14.8%; in test [1] (setting [6]), -16%.
Regarding `CCOP(=S)(OCC)Oc1cc(C)nc(C(C)C)n1`, the Potency result in the test on Tov112D and with astro was “inactive” throughout. Moreover, the activity, negative = cell killing was -12.9% in test [1] (setting [5]), 4.41% in test [1] (setting [6]) and -24.4% in test [1] (setting [7]). In test [3], the max response was 3.69% and 1.39%.
As for `Cn1c(CCCC(=O)O)nc2cc(N(CCCl)CCCl)ccc21`, the Potency result in the test with Tov112D and in the test on astro was “inactive” throughout. Also, the activity, negative = cell killing in test [1] (setting [5]) was -8.98%; in test [1] (setting [6]) it was -16.3%.
Turning to `CC(C)(C)NCC(O)c1cc(Cl)c(N)c(Cl)c1` (stereo unspecified), the Potency result with Tov112D and with astro was “inactive” throughout. Besides, the activity, negative = cell killing in test [1] (setting [5]) is -4.05%; in test [1] (setting [6]) it was -25.9%.
Take `Clc1cccc(N2CCNCC2)c1`: the Potency entry in the test on Tov112D and in the test on astro was “inactive” each time. Besides, the activity, negative = cell killing in test [1] (setting [5]) was -20%. Moreover, the Potency in test [1] (tumour line A) is 35.5 µM (active).
On to `CCN(CC)CCN1C(=O)CN=C(c2ccccc2F)c2cc(Cl)ccc21`, for which the Potency entry in the test with Tov112D and in the test with astro was “inactive” each time. The activity, negative = cell killing in test [1] (setting [5]) is -20.2%. Moreover, the Potency in test [1] (tumour line A) was 14.1 µM (active).
For `Oc1ccccc1-c1ccccc1`, the Potency entry in the test on Tov112D and in the test on astro was “inactive” each time. Moreover, the activity, negative = cell killing in test [1] (setting [5]) was -14.5%; in test [1] (setting [6]), -15.4%; in test [1] (setting [7]), -19.2%. Also, the max response in test [3] was -0.588% [middle of 4 runs].
For the compound `C=C1CC[C@@]2(O)[C@H]3Cc4ccc(O)c5c4[C@@]2(CCN3CC2CC2)[C@H]1O5`, the Potency result in the test on Tov112D and in the test with astro was “inactive” throughout. Also, the activity, negative = cell killing was -11% in test [1] (setting [5]) and 5.06% in test [1] (setting [6]).
Regarding `CCN(CC)CCOC(=O)C(O)(c1ccccc1)c1ccccc1`, the Potency entry in the test with Tov112D and in the test with astro was “inactive” throughout. The activity, negative = cell killing in test [1] (setting [5]) is -7.05%; in test [1] (setting [6]) it was -0.674%; in test [1] (setting [7]), -16.9%.
`Nc1ccncc1`: the Potency entry with Tov112D and in the test on astro was “inactive” each time. For the same compound, the activity, negative = cell killing is -0.63% in test [1] (setting [5]), -4.86% in test [1] (setting [6]) and -29.8% in test [1] (setting [7]). In addition, the max response in test [3] was -1.96%. In addition, the outcome in test [2] was inactive.
On to `C[C@@H]1O[C@@H](O[C@H]2C[C@@H](O)[C@]3(CO)[C@H]4[C@H](O)C[C@]5(C)[C@@H](C6=CC(=O)OC6)CC[C@]5(O)[C@@H]4CC[C@]3(O)C2)[C@H](O)[C@H](O)[C@H]1O`, for which the Potency with Tov112D was 89.1 nM (active) and 100 nM (active); in test [1] (tumour line A) it was 0.158 µM (active); in test [1] (tumour line B) it was 0.112 µM (active); in test [1] (tumour line D) it was 0.398 µM (active); with astro, 316 nM (active) and 89.1 nM (active); in test [4], 70.1 nM (active) and 55.7 nM (active). Besides, the max response in test [3] is 0.133%. For the same compound, in test [2], the outcome was inactive.
Regarding `CC[N+]1(C)CCCC(OC(=O)C(O)(c2ccccc2)c2ccccc2)C1` (stereo unspecified), the Potency result with Tov112D and in the test on astro was “inactive” each time. The results for the activity, negative = cell killing in test [1] (setting [5]) and in test [1] (setting [6]) were -10.4% and -8.99%, respectively.
Take `CNCC(O)c1ccc(O)cc1` (stereo unspecified): the Potency entry with Tov112D and in the test on astro was “inactive” throughout. Further, the activity, negative = cell killing is 9.4% in test [1] (setting [8]); 0.215% in test [1] (at 21.2 µM (top of the series), tumour line D); -26.2% in test [1] (at 21.3 µM (top of the series), tumour line A). Also, in test [3], the max response was -0.194%. Further, the compound was called inactive in test [2].
For the compound `N[C@@H]1C[C@H]1c1ccccc1`, the Potency entry in the test on Tov112D and with astro was “inactive” throughout. Further, the activity, negative = cell killing in test [1] (setting [5]) is -7.72%; in test [1] (setting [6]), -6.02%.
Consider `Cc1cccc(C)c1NC1=NCCCS1`, for which the Potency entry in the test on Tov112D and with astro was “inactive” throughout. Moreover, the activity, negative = cell killing in test [1] (setting [5]) was -12.3%. In test [1] (tumour line A), the Potency was 17.8 µM (active).
